Several values for one entry are separate records, joined by “and”; a condition that tells them apart may be missing. Equal entries are not always repeated. About 83,000 compounds went through this panel and 20% of them were active in at least one assay; those are over-represented in the sample as a whole.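 Single-dose data. Exposure time 48 hours. Values below 10 considered active.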 Unmarked numbers belong to inactive results. Activity calls are given as the source filed them.
system: NCI-H23 lung; assay: NCI-60 one-dose screen, 48 h (100 = growth as untreated, 0 = no growth, -100 = all killed); settings: 10 µM
Protocol: Growth inhibition of the NCI-H23 human Non-Small Cell Lung tumor cell line is measured as a screen for anti-cancer activity. Cells are grown in 96 well plates and exposed to the test compound for 48 hours. Compounds are tested at a single concentration, which is 10^-5 M for most compounds. The reported endpoint is percent growth (GI% or GIPRCNT), where numbers from 0 - 100% represent growth inhibition, and numbers from -100% - 0 represent cell death. For example, a value of 40 represents 60% growth inhibition. A value of 0 means no net growth occurred over the course of the experiment. A value of -40 indicates 40% of cells at the beginning of the experiment died by the end of the experiment. A value of -100 means all cells are dead at the end of the experiment.
NCI-60 Human Tumor Cell Lines Screen was performed using the standard one-dose NCI protocol, which is described in more detail at https://dtp.cancer.gov/discovery_development/nci-60/default.htm.
Compounds with GIPRCNT values below 10 were considered active. Activity score was based on GIPRCNT using the following formula: […]
Score is 0 for GIPRCNT values of 100 or above, 50 for GIPRCNT values of 0, and 100 for GIPRCNT values of -100.

SMILES | growth
COc1cc(/C=C\[N+](=O)[O-])ccc1O | 83.1% and 77.3%
O=[N+]([O-])c1ccc(N(CCO)CCO)c2c1no[n+]2[O-] | 10.1%
O=[N+]([O-])c1ccc(N2CCOCC2)c2c1no[n+]2[O-] | 13.1%
Cc1ccc(NC(=O)CBr)cc1 | 91.7%
[Cl][Sn]([c]1ccccc1)([c]1ccccc1)[c]1ccccc1 | -71.6% (active)
Cc1cc([N+](=O)[O-])c2ccccc2[n+]1[O-] | -25.5% (active) and -33.7% (active)
C[C@]12CC[C@H]3[C@@H](CCC4=CC(=O)CC[C@@H]43)[C@@H]1CC[C@@H]2OC(=O)N(CCCl)N=O | 55.7%
[O-][n+]1ccccc1S | 73.5%
COC(C(=O)C(O)C(C)O)C1Cc2cc3cc(OC4CC(OC(C)=O)C(OC5CC(O)C(OC)C(C)O5)C(C)O4)cc(O)c3c(O)c2C(=O)C1OC1CC(OC2CC(OC3CC(C)(O)C(OC(=O)C(C)C)C(C)O3)C(O)C(C)O2)C(O)C(C)O1 (stereo not given) | 8.85% (active)
O=C(CBr)Nc1ccccc1 | 93.1%
CC12OOC(c3ccccc31)c1c2ccc2ccccc12 (stereo not given) | 32.7%
CN(CCCl)c1ccc(/C=C/C2=[N+](C)c3ccccc3C2(C)C)cc1 | 9.42% (active)
CC1CCC2(OC1)OC1C(O)C3C4CCC5CC(OC6OC(CO)C(OC7OC(CO)C(O)C(OC8OCC(O)C(O)C8O)C7OC7OC(CO)C(O)C(OC8OC(CO)C(O)C(O)C8O)C7O)C(O)C6O)C(O)CC5(C)C4CCC3(C)C1C2C (stereo not given) | -51.5% (active)
CC/C(=C/c1ccc(OC)cc1OC)[N+](=O)[O-] | 59%
COS(=O)(=O)c1ccccc1 | 98.5%
O=C(CBr)Nc1ccc(Cl)cc1 | 81.2%
COC12c3c(C)cc(O)c4c(=O)occ(c34)C(=O)C1C13COC(=O)c4c(O)cc(C)c(c41)C(=O)C2C3OC(C)=O (stereo not given) | 99.7%
C=C1C(=O)O[C@@H]2C[C@@H](C)[C@@H]3C=CC(=O)[C@@]3(C)[C@@H](O)[C@H]12 | -36.3% (active)
COC(=O)C1C(O)C(C)C(O)C(C)/C=C\C=C(C)C(=O)Nc2c(C)c(OC(C)=O)c3c(c2O)C(=O)C(C)=C2OCOC(=C23)C(C)=CC(C)(O)C(O)C(C)C1O (stereo not given) | 97.6%
O=C1CCC(=O)N1SC(Cl)(Cl)Cl | 108%

SMILES | growth
COC12C(COC(N)=O)C3=C(C(=O)C(C)=C(N)C3=O)N1CC1C2N1C (stereo not given) | 6.66% (active)
CC(C)(C)OOC(=O)/C=C\C(=O)OOC(C)(C)C | 103%
Oc1ccccc1-c1ccccc1 | 98.9% and 104%
NC(=O)c1cc([N+](=O)[O-])c(Cl)c([N+](=O)[O-])c1 | 88.6%
CN(C)CC1(N)C(=O)NC(=O)NC1=O | 98.6%
O=[N+]([O-])c1cc[n+]([O-])c2ccccc12 | -72.1% (active)
O=[N+]([O-])/C=C/c1ccc(Cl)cc1[N+](=O)[O-] | 65.6%
COc1cc([N+](=O)[O-])c2ncccc2c1[N+](=O)[O-] | 73.4%
CC/C(=C/c1ccc(OC)cc1)[N+](=O)[O-] | 51.8%
O=S(=O)(F)c1ccc(Cl)cc1 | 100%
COc1cc(/C=C(/C)[N+](=O)[O-])ccc1O | 61.1% and 81.4%
Cc1cc(C)c(C[N+](C)(C)C)c(C)c1C | 3.56% (active)
C[C@@H]1C[C@@H]([C@H](O)CC2CC(=O)NC(=O)C2)C(=O)[C@@H](C)C1 | -3.78% (active)
CC[C@@H](C)[C@@H]1NC(=O)C(NC(=O)C(CC(C)C)N(C)C(=O)C2CCCN2C(=O)C(C)O)C(C)OC(=O)C(Cc2ccc(OC)cc2)N(C)C(=O)C2CCCN2C(=O)C(CC(C)C)NC(=O)C(C)C(=O)C(C(C)C)OC(=O)C[C@H]1O (stereo not given in full) | -46.2% (active)
O=[N+]([O-])/C=C/c1ccc([N+](=O)[O-])cc1 | 56.7% and 68.7%
CCCCCCCC[N+]12CN3CN(CN(C3)C1)C2 | 92%
COc1cc([C@@H]2c3cc4c(c(O)c3C[C@H]3COC(=O)[C@@H]32)OCO4)cc(OC)c1OC | 17.3%
CCOP(=O)(OCC)C(O)c1ccccc1Cl (stereo not given) | 99.4%
O=c1[nH]c2ccccc2n1C1CCN(CCCC(c2ccc(F)cc2)c2ccc(F)cc2)CC1 | 59.8% and 38%
COc1ccc(/C=C\[N+](=O)[O-])cc1OC | 83.9% and 65.5%

— PubChem BioAssay (NCI)
